Results on 25 molecules are retold here after PubChem BioAssay (NCATS).

Where “and” joins values, the source holds several entries; their conditions need not be identical. Equal values may be shown once. Results filed as inconclusive are left out. A number with no mark means an inactive call. Calls of active or inactive are those of the source. The call rests on the fitted dose curve; in most records, active means well fitted curve in the direction sought with a large enough effect; inconclusive means small, poorly fitted or top-dose-only effect, or another doubt; inactive means no such curve, though single readings can be large; an effect the other way counts as inactive or inconclusive.

Assay [1] deals with Cellular tumor antigen p53 (Homo sapiens) (UniProt P04637). Nature of the assay: Primary qHTS for small molecule compounds that upregulate eGFP-tagged delta133p53alpha (in N-terminal) cells. (AID 2060322). Further: nearly all actives have a fitted effect of over 75% in size. Further: potency means the concentration at half of the fitted maximal effect.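 On activation: cells pre-induced with doxycycline then dosed without doxycycline; 0% = DMSO vehicle and 100% = reference activator.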 The following applies: NCI-H358 eGFP-delta133p53alpha fluorescence, 24 h; activation: active compounds read high. The method in brief:
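NCI-H358 cells pre-induced 24 h with 10 ng/ml doxycycline for eGFP-delta133p53alpha, plated dox-free and exposed 24 h at 37C to titrated compounds. Fixed, Hoechst-stained; gated GFP peak intensity by laser scanning cytometry, normalized to DMSO (0%) and 57.5 uM 5-azacytidine (100%).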
(Quantitative high-throughput screening tests each substance at several concentrations.)

The target in assay [2] is Aldehyde dehydrogenase, mitochondrial (Homo sapiens) (UniProt P05091). Briefly: qHTS for Inhibitors of the Aldehyde Dehydrogenase Family (ALDH2) Primary screen (AID 2061308).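 Further: plate controls were vehicle for no effect and reference inhibitor for full effect; nearly all actives have a fitted effect of over 55% in size.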 The following applies: ALDH2 enzyme inhibition qHTS, 1536-well; series mostly up to 56 µM.
For assay [3], the target named is Retinaldehyde dehydrogenase 3 (Homo sapiens) (UniProt P47895). Briefly: qHTS for Inhibitors of the Aldehyde Dehydrogenase Family (ALDH1A3) Primary screen (AID 2061315).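 Further: plate controls were DMSO vehicle for no effect and reference inhibitor for full effect.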 The following applies: ALDH inhibition qHTS; series mostly up to 56 µM.

Chain of Cellular tumor antigen p53 (Homo sapiens) (P04637 whole entry, looked up): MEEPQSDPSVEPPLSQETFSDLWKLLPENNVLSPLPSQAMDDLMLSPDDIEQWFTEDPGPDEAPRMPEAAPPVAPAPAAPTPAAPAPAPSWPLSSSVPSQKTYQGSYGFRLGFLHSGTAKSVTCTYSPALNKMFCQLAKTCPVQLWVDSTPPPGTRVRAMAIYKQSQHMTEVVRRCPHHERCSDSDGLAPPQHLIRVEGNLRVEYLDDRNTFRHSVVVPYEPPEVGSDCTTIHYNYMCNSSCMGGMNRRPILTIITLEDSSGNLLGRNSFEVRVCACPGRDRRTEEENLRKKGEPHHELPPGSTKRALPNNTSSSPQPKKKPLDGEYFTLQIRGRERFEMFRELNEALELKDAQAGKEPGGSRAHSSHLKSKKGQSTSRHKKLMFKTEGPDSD

For `CC1(C)C[C@H](O)C[C@@]2(C)[C@H]1[C@H](O)C=C1COC(=O)[C@@]12O`, the activation in assay [1] was 6.11%. The Potency result in assay [2] and in assay [3] was “inactive” each time.

On to `C/C=C(\C)C(=O)OCC1OC(OC2OC(CO)C(O)C(O)C2O)C(O)C(O)C1O` (stereo not given), for which the activation in assay [1] is -16.8%. Also, the Potency result in assay [2] and in assay [3] was “inactive” each time.

For `COc1cc(/C=C/C(=O)OC2CC3CCC2(C)C3(C)C)ccc1O` (stereo not given), the activation in assay [1] is -14.5%. Further, the Potency result in assay [2] and in assay [3] was “inactive” each time.

Regarding `C[C@@H]1C(=O)O[C@H](C)[C@H]1C[C@@H](O)[C@](C)(O)[C@H]1CC[C@@]2(O)C3=CC(=O)[C@@H]4C[C@@H](O)[C@@H](O)C[C@]4(C)C3CC[C@]12C` (stereo not given in full), the activation in assay [1] was -5.36%. Further, the Potency result in assay [2] and in assay [3] was “inactive” throughout.

With `COC(=O)C1=CO[C@@H](O[C@@H]2O[C@H](CO)[C@@H](O)[C@H](O)[C@H]2O)[C@@H]2[C@@H](C(=O)O)CC[C@H]12`, the activation in assay [1] is -5.34%. The Potency entry in assay [2] and in assay [3] was “inactive” throughout.

Turning to `O=C(O[C@@H]1O[C@H](CO)[C@@H](O)[C@H](O)[C@H]1O)c1ccccc1`, the activation in assay [1] is -9.82%. For the same molecule, the Potency result in assay [2] and in assay [3] was “inactive” each time.

With `CC(C)(C)NC(=O)[C@@H](c1cccnc1)N(C(=O)c1ccco1)c1ccc(C(C)(C)C)cc1`, the activation in assay [1] is 5%. Further, the Potency result in assay [2] and in assay [3] was “inactive” in each case.

On to `CC/C=C\CC1C(CC(=O)O)CCC1OC1OC(CO)C(O)C(O)C1O` (stereo not given), for which the activation in assay [1] was 0%. Further, the Potency result in assay [2] and in assay [3] was “inactive” each time.

In the case of `COC(=O)C1(C)c2[nH]c3ccccc3c2CCN1C(=O)CCl` (stereo not given), the Potency in assay [1] is 30.1 µM (active). In addition, the Potency result in assay [2] and in assay [3] was “inactive” in each case.

On to `COC1C(O)C(OC2CCC3(C)C(CCC45CCC6C7(COC(=O)C7)OC4(O)C6(C)CCC35)C2)OC(C)C1OC1OC(CO)C(OC2OC(CO)C(O)C(O)C2O)C(O)C1O` (stereo not given), for which, in assay [1], the activation is 1.53%. Also, the Potency result in assay [2] and in assay [3] was “inactive” each time.

For `C=C1C(O)C[C@@H]2C(C(=O)O)=CO[C@@H](O[C@@H]3O[C@H](CO)[C@@H](O)[C@H](O)[C@H]3OC(=O)c3ccc(O)cc3)[C@H]12` (stereo not given in full), the activation in assay [1] was 9.82%. In addition, the Potency result in assay [2] and in assay [3] was “inactive” in each case.

Turning to `O=C(O)/C=C/c1ccc2occc2c1O[C@@H]1O[C@H](CO)[C@@H](O)[C@H](O)[C@H]1O`, in assay [1], the activation is 8.4%. Moreover, the Potency entry in assay [2] and in assay [3] was “inactive” in each case.

In the case of `O=C(Nc1ccc(C(O)(C(F)(F)F)C(F)(F)F)cc1)c1ccc(C(F)(F)F)cc1`, the activation in assay [1] was 0%. Also, the Potency entry in assay [2] and in assay [3] was “inactive” throughout.

For the molecule `CC12CC34C=CC(=O)C(C)(CCC(=O)O)C3C(CC1C4)O2` (stereo not given), the activation in assay [1] is 23.7%. In addition, the Potency entry in assay [2] and in assay [3] was “inactive” in each case.

With `CC(C)CC(=O)NCCn1cc(C(=O)O)c(=O)cc1C(O)c1ccccc1` (stereo not given), the activation in assay [1] was -1.53%. Also, the Potency result in assay [2] and in assay [3] was “inactive” in each case.

Regarding `COc1c2c(c(C)c3c1C(=O)OC3)O[C@@]1(C)CC(O)C(C(C)(C)O)[C@](C)(CCC(=O)O)[C@H]1C2` (stereo not given in full), the activation in assay [1] was -9.16%. Moreover, the Potency entry in assay [2] and in assay [3] was “inactive” each time.

On to `CC1(C)SC2C(NC(=O)[C@H](NC(=O)N3CCNC3=O)c3ccccc3)C(=O)N2C1C(=O)O` (stereo not given in full), for which the activation in assay [1] was 17%. Further, the Potency result in assay [2] and in assay [3] was “inactive” in each case.

With `CN1CCN(C(c2ccccc2)c2ccccc2)CC1`, the activation in assay [1] is 14.2% and -0.955%. Besides, the Potency entry in assay [2] and in assay [3] was “inactive” throughout.

Regarding `C/C=C(\C)C(=O)OC[C@H]1O[C@@H](O[C@H]2[C@@H](O[C@H]3O[C@H](COC(=O)/C(C)=C/C)[C@@H](O)[C@H](O)[C@H]3O[C@@H]3O[C@H](COC(=O)/C(C)=C/C)[C@@H](O)[C@H](OC(=O)/C(C)=C/C)[C@H]3O)O[C@H](COC(=O)/C(C)=C/C)[C@@H](O)[C@@H]2O)[C@H](O)[C@@H](O)[C@@H]1O`, the activation in assay [1] was -15.3%. In addition, the Potency entry in assay [2] and in assay [3] was “inactive” each time.

In the case of `Cc1cc(C(=O)N2Cc3cnn(C)c3Nc3ccccc32)ccc1CNC(=O)N1CCN(Cc2cc(O)cc(O)c2)CC1`, the activation in assay [1] is -7.16%. Moreover, the Potency entry in assay [2] and in assay [3] was “inactive” throughout.

As for `COc1c(C)c(OCC=C(C)C)cc2c1CNC2=O`, the activation in assay [1] was -19.8%. The Potency result in assay [2] and in assay [3] was “inactive” each time.

Consider `C=C1CCCC2(C)CCC(C(C)(C)OC3OC(C)C(O)C(O)C3OC(=O)/C(C)=C\C)CC12` (stereo not given), for which the activation in assay [1] was -19.8%. Also, the Potency result in assay [2] and in assay [3] was “inactive” throughout.

Turning to `C=C1CC[C@@H]2C(C)(C)CCC[C@@]2(C)[C@@H]1CC/C(=C/C(=O)OC)COC(C)=O`, the activation in assay [1] was -31.3%. Moreover, the Potency entry in assay [2] and in assay [3] was “inactive” each time.

On to `CC(C)(C)OC(=O)N1CCC(OCc2nc(-c3ccncc3)no2)CC1`, for which the activation in assay [1] is -3.34%. Also, the Potency result in assay [2] and in assay [3] was “inactive” throughout.

In the case of `COc1cc(O)c2c(c1)C1=C[C@H](O)[C@@H](O)C[C@]1(C)OC2=O`, the activation in assay [1] was 1.53%. In addition, the Potency result in assay [2] and in assay [3] was “inactive” in each case.
